# Only some compounds are listed: those with a hit (about 21% of all), similar ones and a draw of the others.
# Pf growth 48h: inhibits P. falciparum growth in the first generation, 48 h | AID 504832 | 310,000 compounds, 5.9% hits | P. falciparum luciferase growth in erythrocytes, 48 h | Potency, µM (top dose mostly 28.7 µM), for inactives: top-dose activity change, negative = inhibition, hits mostly inhibitors; note: potency is the fitted concentration of half-maximal effect; % is set by controls: 0 for no effect and ±100 for the full control effect
#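 Erythrocytes infected with P. falciparum carrying an integrated firefly luciferase reporter (2% hematocrit, 0.1% parasitemia final) were exposed to compounds in RPMI 1640 with 0.5% Albumax at 37 C, 5% CO2. Growth inhibition was scored as reduced luminescence.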
# Pf growth 96h: P. falciparum growth inhibition at 96 hour, primary screen for plastid delayed-death inhibitors; P. falciparum luciferase reporter growth, 96 h; 320,000 compounds, 6.9% hits; Potency, µM (highest dose often 28.7 µM), inactives show at the highest dose activity change, negative = inhibition, usual class: inhibitors; note: potency is the fitted concentration of half-maximal effect; % is set by controls: 0 for no effect and ±100 for the full control effect
#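 Erythrocytes infected with luciferase-expressing P. falciparum were dispensed at 2% hematocrit and 0.05% parasitemia (final), then incubated with compounds 96 hours at 37 C in 5% CO2. Luminescence after detection reagent addition reported growth.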
# NS1 function inh: inhibitors of influenza NS1 protein function. Potency, µM (doses to about 46.1 µM), for inactives: at the top dose activity, positive = more growth. 270,000 compounds, 0.4% hits. AID 2326; calls by dose curve; note: potency is the fitted concentration of half-maximal effect; actives are rising curves; nearly all actives have a fitted effect of over 50% in size
#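 Read-out: OD600 growth recovery of NS1-expressing budding yeast. Cells grown overnight at 30C in -URA glucose medium, washed, resuspended and diluted 1:100 in 2% galactose assay medium, pH 6.0. Same strain lacking NS1 served as positive control.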
# Cycloheximide cs: affects cycloheximide protein synthesis inhibition readout, counter-screen; max response, %; AID 2314; cell reporter, cycloheximide protein synthesis inhibition counterscreen; 300,000 compounds, 12% hits; in the data active = max response mostly above about 13%, no sharp cut-off; inactive = mostly below about 14%; note: read at 38.3 µM for the half of the compounds with a filed dose; 0% is about no effect
# Shiga toxin inh: Shiga toxin inhibition; Vero cells, Shiga toxin protein synthesis inhibition reporter; inhibition, % at 38.7 µM; 290,000 compounds, 9.2% hits; AID 2315; in the data active = inhibition mostly above about 28%, no sharp cut-off; inactive = mostly below about 43%; note: 0% is about no effect
# Numbers without * were called inactive; ? = inconclusive; . = no result shown; [ ] = dose if it differs, or a comment. Unless noted, calls come from the whole dose curve; as a rule, active = well fitted inhibition curve with a large enough effect; inconclusive = small, poorly fitted or top-dose-only effect, or another doubt; inactive = no such curve, though single readings can be large or run the other way.
SMILES,Pf growth 48h,Pf growth 96h,NS1 function inh,Cycloheximide cs,Shiga toxin inh
COc1ccc(-c2nc(-c3ccc(Br)o3)no2)cc1,.,-15.9%,-0.2%,28.5*,63.9*
Cc1ccccc1Nc1nc2ccccc2s1,125.0%,134.1%,-15.8%,66.4*,135.1*
COc1cc(OC)cc(C2=NC3(CCC(C)CC3)NC2=S)c1 (configuration not stated),10.4µM*,-6.9%,.,-3.8,52.6
Cc1ccc(C)c(NC(=O)CN(C)C(=O)c2cc3c(s2)CCCCC3)c1,?,-1.4%,.,.,.
Cc1ccc(/C=C/C(=O)CCC(=O)O)cc1,31.2%,19.9%,0.6%,35.4*,64.5*
O=C1CCCc2c1cc(-c1ccccc1)n2-c1ccccc1,7.7%,0.9%,-2.3%,2.0,-10.1
CCc1cc(-c2n[nH]c(=S)n2Cc2ccccc2)cs1,18.0%,.,-32.8%,-2.4,-18.2
O=C(CSc1nc2ccccc2[nH]1)N1CCN(S(=O)(=O)c2ccc(Cl)cc2)CC1,.,?,-4.6%,-1.7,-13.0
CC(C)CCNC(=O)c1onc(CSc2ccncc2)c1C(=O)NCCC(C)C,-17.6%,-23.0%,3.0%,-2.2,-2.8
O=C(Nc1ccc(NC(=O)c2ccccc2O)cc1)Nc1ccc(F)cc1F,-29.4%,?,3.6%,-2.3,5.9
COc1ccccc1NC(=O)Cn1c(=O)oc2cc(S(=O)(=O)N3CCCC3)ccc21,?,163.5%,-8.0%,0.4,-6.7
O=C(Nc1ccccc1CC[N+](=O)[O-])N1CCN(c2ccccc2)CC1,10.4µM*,11.7µM*,.,12.5,-6.0
CCN(CC)CCCN1C(=O)C(=O)/C(=C(/O)c2ccc3c(c2)CC(C)O3)C1c1cccnc1 (configuration not stated),10.8%,1.47µM*,12.8%,1.5,17.6
CSCCC(NS(=O)(=O)c1ccc2c(c1)oc(=O)n2C)C(=O)NC1CCN(Cc2ccccc2)CC1 (configuration not stated),7.5%,1.85µM*,.,18.5,-15.2
O=S(=O)(c1ccc2c(c1)OCO2)N1CCN(S(=O)(=O)c2c(F)cccc2F)CC1,.,.,.,-4.6,-3.8
Cc1cc(C(=O)N2CCC(C(=O)O)CC2)c(C)o1,10.5%,45.6%,-2.9%,1.6,-4.5
O=C(Nc1ccc(Cl)cc1)Nc1ccccc1C(=O)O,130.4%,-20.5%,-5.3%,23.4*,35.0
Cc1ccccc1-n1nnnc1SCC(=O)NCC1CCCO1 (configuration not stated),9.8%,-5.1%,.,4.2,-2.2
COc1ccc(/C=N/NC(=O)c2cccc(NC(C)=O)c2)c(OC)c1,2.6%,?,.,-1.4,-10.0
COCCNC(=O)c1ccccc1NC(=O)Nc1ccccc1,30.3%,7.38µM*,3.2%,6.1,-5.7
CCCOC(=O)Nc1ccc(C(N)=O)cc1,58.6%,-2.6%,-11.8%,24.3*,19.2
CNc1nc(-c2ccc3c(c2)CCN3C(=O)c2cccc(F)c2)cs1,-3.9%,-37.9%,-32.4%,43.9*,59.4*
Cc1cc2nc(/C=C/c3cccnc3)[nH]c2cc1C,-80.8%,-1.2%,2.3%,30.9*,39.8*
C=CCn1c(C)c(/C=C/c2cc[n+](C)cc2)c2ccccc21,0.738µM*,3.8%,3.4%,-2.6,.
COc1cc(/C=N/NC(=O)c2cc(-c3ccco3)nc3ccccc23)cc(OC)c1O,?,-20.2%,8.8%,8.6,3.9
SMILES,Pf growth 48h,Pf growth 96h,NS1 function inh,Cycloheximide cs,Shiga toxin inh
Cc1ccc(C(=O)c2cn(Cc3ccc(Cl)cc3)c3nc(C)ccc3c2=O)cc1,?,11.7µM*,.,.,.
COc1ccc(/C=C/C(=O)c2c(C)nc3ccccn23)cc1,36.0%,?,-57.2%,47.7*,107.2*
COc1cccc2oc3ccc(C#CC4(N)CCCCC4)cc3c(=O)c12,-23.3%,-79.8%,4.2%,20.9*,24.3*
COc1ccc(NC(=O)CN(C)C(=O)c2ccc(-c3cccc(C(F)(F)F)c3)o2)cc1,?,0.37µM*,14.7%,1.2,31.5
O=C(Oc1ccc(OC(=O)N2CCOCC2)cc1)c1ccccc1,1.9%,1.5%,1.7%,12.3*,13.9
Cc1[nH]c(=O)[nH]c(=O)c1S(=O)(=O)N1CCCC1,5.8%,?,-1.3%,-1.4,-2.1
C=C1C(=O)O[C@@H]2[C@H]1CC[C@H](C)[C@]1(O)CCC(=O)[C@@]21C,6.8%[0.00184 µM],0.0%,4.6%,21.1*,48.3
CCN(CC(=O)Nc1c(F)cccc1F)C(=O)c1nc2nc(C)cc(C)n2n1,-14.6%,28.5%,.,.,.
CC(NC(=O)COc1ccccc1Cl)c1ccccc1 (configuration not stated),8.9%,7.8%,-0.9%,-2.1,-5.0
CC(=O)C1CCC2C3CCC4=CC(=O)CCC4(C)C3CCC12C (configuration not stated),.,.,.,-4.0,-7.9
O=C(NC(=S)Nc1ccc(CN2CCOCC2)cc1)c1cccc(F)c1,-4.7%,-3.1%,-12.6%,22.5*,24.6
COc1ccc(CCNCC(O)COc2c(C)cccc2C)cc1OC (configuration not stated),23.4%[0.00184 µM],?,-0.3%,-6.3,-8.0
CCCC(=O)N1CCN(c2ccc([N+](=O)[O-])c(NC(C)c3ccccc3)c2)CC1 (configuration not stated),11.7µM*,9.28µM*,-56.9%,-5.8,-19.8
COc1ccc(-c2nc(-c3ccccn3)nc(N3CCN(C)CC3)c2C#N)cc1,?,?,?,1.6,-4.1
